Unmarked numbers belong to inactive results. Results filed as inconclusive are left out. The source made the active and inactive calls. Unless noted, the call rests on the fitted dose curve; in most records, active means well fitted curve in either direction with a large enough effect (not every such curve was filed as active); inconclusive means small, poorly fitted or top-dose-only effect, or another doubt; inactive means flat fitted curve, though single readings scatter.
How the values were obtained:
[1] = AP1 Signaling Pathway (AID 357); conditions: ME-180 AP-1-bla reporter, EGF-induced, beta-lactamase ratio, 5 h; at 17.2 µM (top of the series) unless noted;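 further: ME-180 reporter cells stimulated with EGF at its EC50 level; on the % scale 0 is the no-effect control and ±100 the full control effect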
How it was run: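 Read-out was the 460nm/530nm emission ratio (excitation 405nm) after CCF4 loading for 2.5 hours at room temperature. Cells carried an AP-1-driven beta-lactamase reporter, were stimulated with EC50 EGF plus compound for 5 hours, and AC50 values came from titrations.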

[2] = NFAT Signaling Pathway (AID 444); conditions: Jurkat NFAT-bla M1, carbachol, beta-lactamase ratio, 5 h; at 17.2 µM (top of the series) unless noted;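 further: carbachol stimulus at about its EC50 of 1 µM final; on the % scale 0 is the no-effect control and ±100 the full control effect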
How it was run: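 Jurkat cells with NFAT-driven β-lactamase reporter and co-expressed M1 receptor, stimulated with carbachol (final 1 uM, ~EC50), compound titration, 5 h at 37 °C. CCF4 loaded 1 h at RT; 460/530 nm ratio gave %activity and AC50.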

[3] = Stat Signaling Pathway (AID 446); conditions: ME-180 (cervical carcinoma) SIE beta-lactamase reporter, IL-6 stimulated, 5 h; at 17.2 µM (top of the series) unless noted;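 further: ME-180 cervical cancer cells given 40 pM IL-6 alongside compound; SIE-controlled beta-lactamase reporter measured as 460/530 nm FRET emission ratio; on the % scale 0 is the no-effect control and ±100 the full control effect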
How it was run: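 Compound effects on IL-6-induced STAT reporter activity were measured in ME-180 cells. After overnight culture, cells were co-treated with 40 pM IL-6 for 5 hrs before beta-lactamase substrate loading at room temperature.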

[4] = molecular target: Glucocorticoid receptor (Homo sapiens) (UniProt P04150); test: GR-GFP Redistribution (AID 450;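 active means compounds whose dose series gives a full or clear partial fitted curve of increased nuclear translocation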; further: potency means the concentration at half of the fitted maximal effect)
Glucocorticoid receptor (Homo sapiens), sequence (P04150 whole entry, looked up): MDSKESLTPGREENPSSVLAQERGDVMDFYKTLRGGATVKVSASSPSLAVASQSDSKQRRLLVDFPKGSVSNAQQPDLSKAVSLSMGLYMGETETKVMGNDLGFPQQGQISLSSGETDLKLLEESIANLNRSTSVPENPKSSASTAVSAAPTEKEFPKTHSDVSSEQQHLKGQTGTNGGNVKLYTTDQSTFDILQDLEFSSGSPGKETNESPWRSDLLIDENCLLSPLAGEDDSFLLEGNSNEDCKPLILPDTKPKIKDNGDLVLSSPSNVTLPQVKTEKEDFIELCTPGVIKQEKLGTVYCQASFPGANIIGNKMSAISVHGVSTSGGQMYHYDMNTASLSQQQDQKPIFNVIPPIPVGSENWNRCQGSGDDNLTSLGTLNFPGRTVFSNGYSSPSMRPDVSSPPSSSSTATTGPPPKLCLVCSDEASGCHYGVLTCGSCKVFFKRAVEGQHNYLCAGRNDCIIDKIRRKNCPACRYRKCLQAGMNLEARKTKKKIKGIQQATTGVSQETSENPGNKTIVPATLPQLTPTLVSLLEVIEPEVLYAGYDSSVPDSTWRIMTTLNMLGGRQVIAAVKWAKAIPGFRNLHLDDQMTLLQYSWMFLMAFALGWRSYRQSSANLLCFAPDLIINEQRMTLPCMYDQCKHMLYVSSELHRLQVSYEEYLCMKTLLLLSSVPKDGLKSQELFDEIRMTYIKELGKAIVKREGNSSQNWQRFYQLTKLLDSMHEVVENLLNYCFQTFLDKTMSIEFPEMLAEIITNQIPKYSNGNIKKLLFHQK

SMILES | activity change, negative = inhibition [1] [%] | activity change, negative = inhibition [2] | activity, negative = inhibition [3] [%] | Potency [4] [µM]
C/C=C/c1ccccc1OCc1ccc(C(=O)O)o1 | -6.57 | -2.78% | -2.17 | > 20.6
CCO/C(C)=N/n1c2nc3ccccc3nc2c2c(=O)n(CC(C)C)c(C)nc21 | -19.8 | 12.6% | -8.62 | > 20.6
CCOC(=O)C(C)Oc1ccc2c(C)cc(=O)oc2c1C(C)=O (stereo not given) | 3.53 | 2.57% | 4.2 | > 20.6
CC1(C)CC(=O)C(C=N)=C(O)C1 | -5.44 | 1.7% | 2.78 | > 20.6
CC1(C)CC(=O)C2=C(C1)OC(N)=C(C#N)[C@@]21C(=O)N(CC(N)=O)c2ccccc21 | 10.8 | 4.51% | -18.4 | > 20.6
COc1ccccc1C1/C(=C(/O)c2ccc(C)cc2)C(=O)C(=O)N1CCN1CCOCC1 (stereo not given) | -9.75 | 19.8% | 1.99 | > 20.6
CCN(CC)CCCN1C(=O)C(=O)/C(=C(/O)c2ccccc2)C1c1cc(OC)ccc1OC (stereo not given) | 3.34 | 7.04% | 3.31 | > 20.6
COCc1[nH]nc2c1C(c1ccnc3ccccc13)C(C#N)=C(N)O2 (stereo not given) | -7.4 | 17.7% | -1.49 | > 20.6
CC(=O)NCC(=O)OCN1C(=O)c2ccccc2C1=O | 10.5 | -1.05% | 0.512 | > 20.6
CC(NC(=O)NCc1cccnc1)(C(F)(F)F)C(F)(F)F | 12.2 | -2.79% | 2.04 | > 20.6
CC1CCc2cc(F)cc3c(O)c(C(=O)Nc4cnccn4)c(=O)n1c23 (stereo not given) | -8.92 | 19.5% | 11.1 | > 20.6
CCOc1cccc(C2C(C#N)=C(N)Oc3cc(C)oc(=O)c32)c1OCC (stereo not given) | -17.6 | 9.73% | -12.7 | > 20.6
COC(=O)/C=c1/s/c(=C(/C#N)C(=O)N2CCOCC2)n(-c2ccccc2)c1=O | 8.21 | -4.89% | -9.79 | > 20.6
COC(=O)c1cc(Br)c(=O)n(Cc2ccco2)c1 | 10.7 | -14.5% | -3.41 | > 20.6
CCOC(=O)c1sc(-n2[nH]c(C)cc2=O)nc1C | -2.34 | 8.32% | 1.64 | > 20.6
COC(=O)C(NC(=O)c1ccccc1)(Nc1nc(C)cs1)C(F)(F)F (stereo not given) | 20 | 6.46% | -6.57 | > 20.6
Cc1nc2c(c(N3CCOCC3)n1)OCC(=O)N2 | 6.3 | -1.47% | 6.75 | > 20.6
CCCCOC(=O)c1[nH]c(C)c(C(=O)OC)c1C | -3.13 | 8.05% | -9.04 | > 20.6
CCCc1[nH]n(-c2nc3ccccc3s2)c(=O)c1C=NCCN1CCOCC1 | -6.38 | -13.8% | -4.13 | > 20.6
CC1(C)CC(=O)C2=C(C1)OC(N)=C(C#N)C2C1C=CCCC1 (stereo not given) | 3.93 | 24.4% | -5.68 | > 20.6
CCN(CC)CCOC(=O)C1(c2ccc(OC)c(OC)c2)CCCC1 | 10.4 | -82.2% (active) | 11 | > 20.6
Cc1ccc(C(=O)C2=C(O)C(=O)N(CCN3CCOCC3)C2c2ccccn2)o1 (stereo not given) | -1.65 | 8.69% | 5.67 | > 20.6
COCc1[nH]nc2c1C(c1cccc(OC)c1)C(C#N)=C(N)O2 (stereo not given) | -19.1 | -19.7% | -11 | > 20.6
COCCCN1C(=O)C(O)=C(C(=O)c2ccco2)C1c1ccc(Br)cc1 (stereo not given) | -15.5 | 11.4% | -8.56 | > 20.6
CCOC(=O)CSc1nc2ccccc2c(=O)n1C | -12.5 | -11.5% | 1.58 | > 20.6

Reference: PubChem BioAssay (NCATS)
